Screens from PubChem.
M1 PAM: potentiates human M1 receptor response to acetylcholine | actives 0.088% (n = 360,000) | activation, % at 3 µM | P11229 | CHO-K1 hM1, Fluo-8 calcium fluorescence, ACh EC20; 0% = ACh EC20, 100% = maximal ACh; in the data active = activation above about 19%, passing the limit was not always enough
Target sequence (P11229 whole entry, looked up): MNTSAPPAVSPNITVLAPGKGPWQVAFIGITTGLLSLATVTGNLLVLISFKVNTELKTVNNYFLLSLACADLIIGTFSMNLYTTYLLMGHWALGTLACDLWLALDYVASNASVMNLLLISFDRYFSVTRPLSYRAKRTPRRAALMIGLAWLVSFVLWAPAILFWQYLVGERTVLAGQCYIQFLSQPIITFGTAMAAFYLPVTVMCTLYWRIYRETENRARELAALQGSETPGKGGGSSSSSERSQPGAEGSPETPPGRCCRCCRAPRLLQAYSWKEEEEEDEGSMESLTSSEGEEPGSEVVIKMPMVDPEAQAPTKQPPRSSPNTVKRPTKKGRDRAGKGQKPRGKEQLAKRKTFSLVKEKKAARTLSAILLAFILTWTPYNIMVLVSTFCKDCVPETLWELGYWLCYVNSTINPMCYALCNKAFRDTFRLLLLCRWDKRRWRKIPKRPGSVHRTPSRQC
M1 ag parental: M1 agonist counterscreen hit in parental CHO-K1 cells; activation, % at 3 µM; actives 0.48% (n = 360,000); Fluo-8 calcium fluorescence; scaled to maximal ATP response, vehicle zero; AID 602248; in the data active = activation above about 15%;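 also: untransfected CHO-K1 host cells lacking M1 receptor as counterscreen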
CHO-K1 Ca PAM: counter-screen for M1 PAMs: effect in parental CHO-K1 cells; actives 0.02% (n = 360,000); activation, % at 3 µM; ATP EC20, Fluo-8 calcium fluorescence; 0% at ATP EC20, 100% at ATP max; AID 602247;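 active = activation above the run cutoff, the mean activation of all test compounds plus 3 SD, cut at about 40% in these data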;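 also: peak over basal fluorescence ratio in a 140 s read after ATP addition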
CHO-K1 Ca antag: counter-screen for M1 antagonists: effect in parental CHO-K1 cells. ATP-induced calcium, Fluo-8 fluorescence. inhibition, % at 3 µM. actives 0.6% (n = 360,000);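 active = inhibition above a per-plate cutoff, the plate's mean sample inhibition plus 3 SD, cut at about 24% in these data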
M1 ag: agonists of human M1 muscarinic receptor; P11229; CHO-K1 hM1, Fluo-8 calcium fluorescence, agonist mode; 0% DMSO, 100% acetylcholine EC100; activation, % at 3 µM; actives 0.33% (n = 360,000); AID 588814;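 active = activation above the run's mean compound activation plus 3 SD, cut at about 16% in these data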;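 also: peak over basal fluorescence ratio within a 140 s kinetic read after compound addition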
M1 antag: blocks human M1 muscarinic receptor | inhibition, % at 3 µM | CHO-K1 hM1, Fluo-8 calcium fluorescence, ACh EC80 antagonist | actives 1.3% (n = 360,000) | AID 588852;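 active = percent inhibition above its own plate's cutoff, namely the mean of that plate's compound wells plus 3 SD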;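 also: peak over basal fluorescence ratio during 140 s after agonist addition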
Numbers stand for hits; n = inactive; x = no result shown. An excerpt weighted towards active compounds, which were near 2.3% of everything screened.

SMILES	M1 PAM	M1 ag parental	CHO-K1 Ca PAM	CHO-K1 Ca antag	M1 ag	M1 antag
COc1ccccc1CN1C[C@@H]2C[C@@H](c3ccc(C)cc3)N3CCC[C@@]23C1=O	n	n	n	n	n	n
Cc1cccc2c(N=NC(=O)c3ccc(NS(=O)(=O)c4cccs4)cc3)c(O)[nH]c12	n	n	n	n	n	37
O=C(Nc1ccc(N2CCOCC2)cc1)c1cccc(S(=O)(=O)N2CCCCC2)c1	n	n	n	n	n	n
CCCn1c(SCC(=O)Nc2ccc(S(=O)(=O)N3CCOCC3)cc2)n[nH]c1=O	n	n	n	n	n	n
CC(C)(CNC(=O)c1cccc(S(=O)(=O)Nc2ccc(SC(F)F)cc2)c1)N1CCOCC1	n	n	n	n	n	34.9
COc1cc(/C=C2\SC(=S)N(NC(=O)c3cccc(O)c3)C2=O)ccc1O	n	n	n	n	16	n
O=C(CSc1nnc2n1CCCN2)c1ccc([N+](=O)[O-])cc1	n	19	n	n	n	n
COCCNC(=O)CCc1nnc(C2(c3ccc(Cl)cc3)CCC2)o1	n	15.8	n	n	n	n
O=C(NC1CC2CCCC(C1)N2Cc1ccccc1)c1cccc(F)c1 (stereo not drawn)	n	n	n	n	n	49
Cc1cc(C)cc(C(=O)N2CCCCCC2)c1	n	n	n	n	n	n
CCOC(=O)C1=C(C)OC(N)=C(C#N)C1c1ccc(C)s1 (stereo not drawn)	n	n	n	n	n	n
COc1c(O)cc2c(c1O)C1OC(CO)C(O)C(O)C1OC2=O (stereo not drawn)	n	n	n	27.6	48.4	n
O=C(NCCc1ccccc1)Nc1ccc2c(c1)OCO2	n	n	n	n	n	n
C[N+]1(CC(=O)Nc2ccc(F)cc2)CCN(C(=O)c2ccco2)CC1	n	n	n	n	n	56.2
COc1ccc(C(CNC(=O)Cc2ccc(-c3ccccc3)cc2)N(C)C)cc1 (stereo not drawn)	n	n	n	n	n	42
CCOC(=O)C1CCCN(C2CCN(Cc3nc(Cc4ccccc4)no3)CC2)C1 (stereo not drawn)	n	n	n	n	17.0	n
O=C(NC(Nc1nc2ccc([N+](=O)[O-])cc2s1)(C(F)(F)F)C(F)(F)F)c1cccnc1	n	n	n	24	n	n
CCCCN(C)S(=O)(=O)c1cc2c(cc1Br)CCN2C(=O)C1CC1	n	n	n	n	n	n
C(=C\c1ccco1)/C=N/n1cnnc1	n	n	n	26	n	n
O=C(NCC1CCCO1)C(C(=O)c1ccc(F)cc1)n1ccccc1=O (stereo not drawn)	n	n	n	30.9	n	n
Cc1ccc(C)c(N2CCN(C(=O)CCS(=O)(=O)c3ccc4c(c3)NC(=O)CO4)CC2)c1	n	17	n	n	n	n
COc1ccc(NS(=O)(=O)c2ccc(C(=O)N(C)Cc3cccs3)cc2)cc1	n	20.2	n	n	25.3	n
CN(C)/C=N/c1nc2nccc(-c3cccc(Cl)c3)n2n1	n	21.3	n	n	n	n
COc1cccc(CNC(=O)c2cc(=O)[nH]c3ccc(S(=O)(=O)N4CCOCC4)cc23)c1	n	n	n	n	n	n
NC1=NC[C@@H](CC2CCCCC2)N1CCc1cc(C(F)(F)F)cc(C(F)(F)F)c1	n	n	n	n	n	35
SMILES	M1 PAM	M1 ag parental	CHO-K1 Ca PAM	CHO-K1 Ca antag	M1 ag	M1 antag
O=C(COC(=O)c1cc(Br)ccc1O)Nc1cccnc1Cl	n	n	n	n	n	n
CCN(CC)C1CCN(C(=O)c2cc(COc3ccccc3SC)on2)C1 (stereo not drawn)	n	n	n	n	n	56
COc1ccc(Cn2c(=O)[nH]c3cc(OC)c(OC)cc3c2=O)cc1	n	n	n	n	n	n
Cc1ccc(C(=O)CSC2=C(C#N)C(c3ccco3)CC(=O)N2)c(C)c1 (stereo not drawn)	n	16	n	n	37	n
O=[N+]([O-])c1ccc(Sc2ccccn2)nc1	n	n	n	n	n	n
CC1CCCCC12NC(=O)N(CC(=O)N1CCN(c3ncccn3)CC1)C2=O (stereo not drawn)	n	n	n	n	n	n
CCCCN1C2CCCC1CC(NC(=O)C1CCCCC1)C2 (stereo not drawn)	n	n	n	n	n	42.6
Cc1ccc(C)c(OCCn2cc(C(=O)O)c3ccccc32)c1	n	n	n	n	n	n
O=C(Nc1cccc(S(=O)(=O)N2CCOCC2)c1)c1cn(-c2ccccc2)nc1-c1ccccc1	n	n	n	n	n	n
CN(C)CCNC(=O)C(c1ccccc1)c1ccccc1	n	n	n	n	n	n
CCCN1C=CC(=CC=C(C#N)C#N)C=C1	n	n	n	24	n	n
COc1ccc2oc(=O)c(C(=O)NCc3ccc(F)cc3)cc2c1	n	15.6	n	n	n	n
CSCCC(NC(=O)c1ccccc1Br)C(=O)N1CCCCCCC1 (stereo not drawn)	n	n	n	n	n	n
O=C(COc1ccc2c(c1)OCO2)Nc1ccccc1F	n	n	n	n	n	n
Clc1cccc(CNCCCSc2ncccn2)c1	n	n	n	n	n	n
O=C(c1cc(COc2ccc(F)cc2Cl)on1)N1CC[C@@H]2CCCC[C@H]2C1	n	n	n	n	n	n
O=[N+]([O-])c1cc(S(=O)(=O)NCCN2CCOCC2)ccc1Sc1nnnn1-c1ccccc1	n	n	n	n	n	61.9
NC(CSC(c1ccccc1)(c1ccccc1)c1ccccc1)C(=O)O (stereo not drawn)	n	n	n	n	n	39.9
COc1ccc(C(CC(=O)c2ccccc2)S(=O)(=O)c2ccc(C)cc2)cc1 (stereo not drawn)	n	n	n	n	n	n
COC(=O)CCc1c(C)[nH]c(=S)[nH]c1=O	21.3	n	n	n	n	n
COc1cccc(S(=O)(=O)NCc2ccc(C(=O)Nc3ccc(Cl)c(Cl)c3)cc2)c1	n	n	n	n	n	n
Cc1cc(NC(=O)c2ccc3c(c2)C(=O)N(C2CCCCC2)C3=O)no1	n	n	n	n	n	n
Cc1cc(N2CCOCC2)nc2ccc(Cl)cc12	n	n	n	n	n	n
NC(=O)c1ccccc1NC(=O)c1ccccc1Cl	n	n	n	n	n	n
C[C@H](NC(=O)c1nc[nH]c1C(=O)NCC(=O)OCc1ccccc1)c1ccccc1	n	n	n	n	n	31
SMILES	M1 PAM	M1 ag parental	CHO-K1 Ca PAM	CHO-K1 Ca antag	M1 ag	M1 antag
CC(=O)c1cccc(-n2nnnc2SCC(=O)N2CCCC2)c1	n	n	n	n	n	n
COc1ccc(N2CCN(C(=O)NC3CC(=O)N(c4ccc(OC)cc4)C3)CC2)cc1 (stereo not drawn)	n	n	n	n	n	n
CC(OC(=O)/C(C#N)=C/c1ccc(N(C)C)cc1)C(=O)N(C)c1ccccc1 (stereo not drawn)	n	16	n	n	n	n
CCN(Cc1ccccc1)S(=O)(=O)c1ccc(C(=O)N(CCCN(C)C)c2nc3cc4c(cc3s2)OCCO4)cc1	n	n	n	n	n	21
O=C1C(=O)N(C/C=C/c2ccccc2)c2ccccc21	n	n	n	n	24	n
Cc1c(C(=O)N(Cc2ccccc2)C(C)C)oc2ccc(S(=O)(=O)N3CCOCC3)cc12	n	n	n	n	n	n
